High-throughput results (PubChem)
Most compounds without a hit are left out; they make up all but 3.4% or so of the library.
ERa coact inh: ERα–SRC-1 coactivator interaction inhibitors, primary screen, biochemical, TR-FRET, ERα LBD, estradiol-bound | Estrogen receptor (Homo sapiens), P03372 | TR-FRET ER-alpha LBD / SRC-1 peptide | inhibition, % at 25.6 µM | hit rate 1.7% among 86,000; in the data active means inhibition above about 50%
FAK blocker: FAK kinase inhibitors, primary screen, biochemical | AID 727, 2007 | hit rate 0.84% among 97,000 | Focal adhesion kinase 1 (Homo sapiens), Q05397 | biochemical FAK kinase activity assay | inhibition, %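 (tested at 7 µM)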
LYP inh 2: PTPN22 phosphatase inhibitors, primary screen, biochemical, DiFMUP fluorescence, 2 µM; Tyrosine-protein phosphatase non-receptor type 22 (Homo sapiens), Q9Y2R2; recombinant LYP catalytic domain; inhibition, % at 2 µM; hit rate 0.21% among 96,000; AID 640, 2007;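 active means inhibition at 2 µM at or above a set limit, the screen mean plus 3 SD, cut at about 24% in these data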
ERb coact inh: inhibitors of ERβ-SRC1 coactivator interaction, primary screen, biochemical, TR-FRET, ERβ LBD, SRC-1 peptide; AID 633, 2007; Estrogen receptor beta (Homo sapiens), Q92731; hit rate 1.3% among 86,000; inhibition, % at 25.6 µM; TR-FRET ER-beta LBD / SRC1-Cy5 peptide binding; receptor agonist-loaded with 1 µM estradiol;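 active means compounds whose percent inhibition of the receptor-coactivator binding signal exceeds about 50% in the single-dose screen, limit read from the data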
Target sequence (Q92731 whole entry, looked up, the tested form may be a part): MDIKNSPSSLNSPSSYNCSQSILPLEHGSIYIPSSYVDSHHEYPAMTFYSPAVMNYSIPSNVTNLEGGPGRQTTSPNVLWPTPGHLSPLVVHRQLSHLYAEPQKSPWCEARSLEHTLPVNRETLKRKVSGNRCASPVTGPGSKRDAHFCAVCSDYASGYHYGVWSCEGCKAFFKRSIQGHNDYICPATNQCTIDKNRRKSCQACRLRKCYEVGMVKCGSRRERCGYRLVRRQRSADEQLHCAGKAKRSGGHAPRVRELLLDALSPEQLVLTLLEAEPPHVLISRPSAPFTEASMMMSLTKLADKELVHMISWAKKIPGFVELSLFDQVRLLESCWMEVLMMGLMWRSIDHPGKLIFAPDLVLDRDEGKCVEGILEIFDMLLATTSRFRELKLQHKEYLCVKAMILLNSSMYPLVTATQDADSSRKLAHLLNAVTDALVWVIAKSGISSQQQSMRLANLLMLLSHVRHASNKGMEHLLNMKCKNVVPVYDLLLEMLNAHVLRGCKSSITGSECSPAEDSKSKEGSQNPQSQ
ERa SRC1 pot: enhancers of ERα–SRC-1 coactivator binding, primary screen, biochemical, TR-FRET, ERα LBD, low estradiol | hit rate 1.3% among 86,000 | coactivator binding (% of control), % at 25.6 µM | TR-FRET ERalpha-LBD/SRC-Cy5 coactivator binding, 2 h; 100 = basal binding, no effect | Estrogen receptor (Homo sapiens), P03372; in the data active means activity above about 200%;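 further: binding measured in presence of low estradiol as agonist stimulus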
LYP act: LYP phosphatase activators, primary screen, biochemical, DiFMUP fluorescence, 2 µM; Tyrosine-protein phosphatase non-receptor type 22 (Homo sapiens), Q9Y2R2; recombinant LYP; 0 = plate median, 100 = signal doubled; activation, % at 2 µM; hit rate 0.11% among 96,000;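 active means activation at 2 µM above a set limit, the mean plus 5 SD, cut at about 37% in these data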
FAK inh conf: FAK kinase inhibitors, retest, confirmation, biochemical | FAK kinase biochemical inhibition assay | hit rate 28% among 750 | shares compounds with FAK blocker | inhibition, % at 7 µM
Of the large screens only hits and unclear results are named; the others gave an inactive call (follow-up assays come after a bar, where shown); [ ] = another dose, or the depositor's remark. Unless noted, no stated cut-off is given here; in the data, active means inhibition above about 19%; inactive means the rest.

CC1(C)CC(=O)C=C(OC(=O)c2ccc(Cl)cc2)C1	none (no result: ERa coact inh, LYP inh 2, ERb coact inh, ERa SRC1 pot, LYP act)
Cc1cccc(NC(=O)NCc2ccc3c(c2)cc(C)n3C)c1	FAK blocker 22 | FAK inh conf inactive
CCOC(=O)Cc1csc(NC(=O)c2ccc(NC(C)=O)cc2)n1	none
CCCc1[nH]nc2c1C(c1ccc(O)c(OC)c1)C(C#N)=C(N)O2 (configuration not stated)	FAK blocker 20 | FAK inh conf inactive
CN(C)/C=C(\C=N\OCc1ccc(Cl)cc1Cl)C(=O)Nc1ccc(Cl)c(Cl)c1	none (no result: ERa coact inh, ERb coact inh, ERa SRC1 pot)
CCn1c(SCC(=O)Nc2nnc(C)s2)nc2c(c1=O)SC(C)C2 (configuration not stated)	none (no result: FAK blocker, LYP inh 2, LYP act)
COc1cc(-c2nnc(-c3ccc(N4CCOCC4)cc3)o2)cc(OC)c1OC	none
CC(C)CN(C(=O)COC(=O)c1cc2c(s1)CCC2)C1CCS(=O)(=O)C1 (configuration not stated)	ERa coact inh 80, FAK blocker 30, ERb coact inh 75 | FAK inh conf inactive
O=C(Nc1ccccc1N1CCCCC1)c1ccco1	FAK blocker 24 | FAK inh conf inactive
Cc1sc(NC(=O)c2sc3nc4c(C)cccc4cc3c2N)c(C#N)c1C	FAK blocker 29, LYP inh 2 56 (no result: ERa coact inh, ERb coact inh, ERa SRC1 pot) | FAK inh conf inactive
O=P(O)(O)c1ccccc1OCCCCCOc1ccccc1P(=O)(O)O	FAK blocker 88 | FAK inh conf 66
O=C(Cc1cccc2ccccc12)N/N=C/c1ccc(F)cc1	none (no result: ERa coact inh, ERb coact inh, ERa SRC1 pot)
O=C(CNC(=O)c1ccco1)OCC(=O)c1ccc2c(c1)CCCC2	FAK blocker 27 (no result: ERa coact inh, ERb coact inh, ERa SRC1 pot) | FAK inh conf inactive
O=c1oc2ccccc2cc1-c1csc(NN=C2CCCCC2)n1	none (no result: ERa coact inh, ERb coact inh, ERa SRC1 pot)
CCCCNC(=O)NNC(=O)c1ccoc1C	none (no result: ERa coact inh, ERb coact inh, ERa SRC1 pot)
O=C1NC(=O)[C@@H]2C3c4ccccc4C=CN3[C@H](C(=O)c3cccs3)[C@H]12 (some centres not stated)	FAK blocker 20 | FAK inh conf inactive
COc1ccc2cc3cc(C(=O)Nc4ccc5c(c4)OCCO5)oc3nc2c1	ERa coact inh 71[fluorescence artefact?], FAK blocker 43, ERa SRC1 pot 209 | FAK inh conf inactive
CN(C)c1cc2c(c(N(C)C)c1)C(=O)c1ccccc1C2=O	FAK blocker 49 (no result: ERa coact inh, ERb coact inh, ERa SRC1 pot) | FAK inh conf 24
CCOC(=O)C1=C(c2ccccc2)OC(N)=C(C#N)C1c1cccs1 (configuration not stated)	FAK blocker 26 (no result: ERa coact inh, ERb coact inh, ERa SRC1 pot) | FAK inh conf 20
Clc1ccc(COc2ccccn2)c(Cl)c1	none
Cc1ccc(N(CC(O)CON=C2c3ccccc3-c3ccccc32)S(C)(=O)=O)cc1 (configuration not stated)	none
O=C(CSc1nnc(COc2ccccc2Cl)o1)NC(=O)NC1CCCC1	FAK blocker 23 | FAK inh conf inactive
CCN(CC)CC(=O)n1c2c(c3ccccc31)CCCC2	none (no result: FAK blocker, LYP inh 2, LYP act)
COC(=O)c1sccc1NC(=O)c1ccc(OC)c(OC)c1	none
O=C(CCC(=O)c1ccc(F)cc1)Nc1cc(Cl)cc(Cl)c1	none (no result: ERa coact inh, ERb coact inh, ERa SRC1 pot)
N=c1n(CCN2CCOCC2)c2ccccc2n1CC(=O)c1ccc(Cl)c(Cl)c1	FAK blocker 95 | FAK inh conf inactive
Cc1ccc(CNC(=O)CCOc2ccc(C(C)(C)C)cc2)cc1	none (no result: ERa coact inh, ERb coact inh, ERa SRC1 pot)
CN1CCN(CC(=O)n2c3c(c4ccccc42)CCCC3)CC1	FAK blocker 20 | FAK inh conf inactive
O=P(O)(O)c1ccccc1OCc1ccccc1	FAK blocker 84 | FAK inh conf 81
Cn1cnnc1SCC(=O)Nc1sc2c(c1C(N)=O)CCC2	ERa coact inh 94[fluorescence artefact?], FAK blocker 23, ERb coact inh 93[fluorescence artefact?] | FAK inh conf inactive
CCOC(=O)Cc1csc(NC(=O)c2c(O)c3ccccc3n(C)c2=O)n1	none (no result: FAK blocker, LYP inh 2, LYP act)
